# Records with an inconclusive call do not appear. A call without a number means that no potency is given here. Active and inactive are the calls of the source. Calls follow the shape of the dose curve; as a rule, active = well fitted inhibition curve with a large enough effect; inconclusive = small, poorly fitted or top-dose-only effect; inactive = no such curve, though single readings can be large or run the other way.
# Target: Thioredoxin reductase 1, cytoplasmic (Rattus norvegicus) (UniProt O89049)
# Assay: qHTS Assay for Inhibitors of Mammalian Selenoprotein Thioredoxin Reductase 1 (TrxR1) (AID 488773); also: nearly all actives have a fitted effect of over 40% in size
# Details: purified TrxR1 enzyme activity; Potency: inhibition; series mostly up to 57.1 µM
# Text: The selenoprotein thioredoxin reductase (TrxR; EC 1.8.1.9) is a FAD containing homodimeric pyridine nucleotide-disulfide oxidoreductase with many cellular roles. Together with NADPH and its prime substrate thioredoxin (Trx), the enzyme forms the core of the Trx system. The mammalian Trx system exerts a wide spectrum of functions including redox regulation, antioxidant defense, regulation of transcription factors as well as support of cell growth and replication. Many of these functions involve the reduction of Trx, which may subsequently reduce a number of different substrates including ribonucleotide reductase, peroxiredoxins or NFkB. Mammalian TrxR itself also has a broad substrate specificity, reducing both protein and non-protein substrates, including low molecular weight compounds such as dehydroascorbate, lipoic acid, ubiquinone, and juglone. In addition, several drugs in clinical use for anticancer treatment are indeed known to target TrxR1.
# This BioAssay is a validation of an NADPH fluorescence-based, dual-purpose qHTS rTrxR1 assay designed to find potential inhibitors and substrates of rTrxR1. For this particular BioAssay, actives are potential inhibitors. See related BioAssay for substrate data deposition.
# Assay protocol: 2 uL of reagents (buffer in column 4 as negative control and 90 nM rTrxR1 in columns 1-3 and 5-48) were dispensed into Greiner black solid-bottom 1,536-well assay plates, followed by 1 uL of NADPH (400 uM final concentration) to each well. The plates were centrifuged at 1000 rpm for 15 seconds and subsequently incubated for 5 min at room temperature (~22 deg C) to allow for rTrxR1 reduction. Compounds (23 nL) were then transferred via Kalypsys pin tool equipped with 1536-pin array (10 nL slotted pins, V&P Scientific, San Diego, CA). In addition, a duplicate 2-fold serial dilution of the control compounds auranofin, a known gold-based TrxR1 inhibitor, and juglone (5-hydroxy-1,4-naphthoquinone), a natural TrxR1 substrate, were pin-transferred to columns 2 and 3, respectively. After incubation for 15 min at room temperature (~22 deg C), 1 uL of selenite (400 uM final concentration) were dispensed to each well. The plate was immediately transferred to a ViewLux high-throughput CCD imager (PerkinElmer), wherein kinetic measurements of NADPH fluorescence (Ex 340 nm, Em 450 nm) were acquired (8 minute kinetic read, see Table 1). Read 1 was utilized to assess the capacity of a compound to serve as an rTrxR1 substrate, i.e. a decrease in NADPH fluorescence compared to the no-compound background is an indication of a substrate behavior for that particular compound. For inhibitory activity of a compound, delta values, computed as the difference in fluorescence intensity between the first and last reads of an 8-minute time kinetic window, were used. All reagents were diluted in an assay buffer consisting of 50 mM Tris-HCl, pH 7.5, 2 mM EDTA, and 0.01% Tween-20.
# Throughout the screen, reagent bottle and all liquid lines were made light-tight to minimize reagent degradation. All screening operations were performed on a fully integrated robotic system (Kalypsys, San Diego, CA) containing one RX-130 and two RX-90 anthropomorphic robotic arms (Staubli, Duncan, SC). Library plates were screened starting from the lowest and proceeding to the highest concentration, and a 'double-pinning' step of the highest concentration was required to access higher concentrations of compounds. Vehicle-only plates, with DMSO being pin-transferred to the columns 5-48, were inserted uniformly at the beginning and the end of each library in order to monitor and record any shifts in the background, which can be affected by reagent dispensers or loss in enzyme activity over time. Screening data were corrected, normalized, and concentration-effect relationships were derived by using publicly-available curve fitting algorithms developed in-house (http://ncgc.nih.gov/pub/openhts).
# Potency is read from the fitted curve at half-maximal effect.
# Sequence of Thioredoxin reductase 1, cytoplasmic (Rattus norvegicus) (O89049 whole entry, looked up): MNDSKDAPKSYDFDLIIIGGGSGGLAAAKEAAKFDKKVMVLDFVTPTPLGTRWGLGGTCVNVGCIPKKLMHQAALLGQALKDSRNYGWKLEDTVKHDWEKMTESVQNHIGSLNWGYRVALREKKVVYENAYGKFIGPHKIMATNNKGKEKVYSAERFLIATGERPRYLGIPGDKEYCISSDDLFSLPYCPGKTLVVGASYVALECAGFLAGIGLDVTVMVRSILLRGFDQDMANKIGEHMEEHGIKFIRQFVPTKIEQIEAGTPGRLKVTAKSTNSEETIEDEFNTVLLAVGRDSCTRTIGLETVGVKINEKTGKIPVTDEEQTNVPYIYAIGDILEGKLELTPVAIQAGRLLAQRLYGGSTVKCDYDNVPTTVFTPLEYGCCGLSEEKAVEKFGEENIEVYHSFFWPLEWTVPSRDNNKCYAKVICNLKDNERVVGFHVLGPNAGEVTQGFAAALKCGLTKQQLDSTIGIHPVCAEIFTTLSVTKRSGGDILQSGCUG
row,Compound,Potency
1,Cc1ccc(/C(=C\CN2CCCC2)c2ccccn2)cc1,inactive
2,CN1C[C@H](C(=O)N[C@]2(C)O[C@@]3(O)[C@@H]4CCCN4C(=O)[C@H](Cc4ccccc4)N3C2=O)C[C@@H]2c3cccc4[nH]cc(c34)C[C@H]21,inactive
3,O=C1CC2(CCCC2)CC(=O)N1CCCCN1CCN(c2ncccn2)CC1,inactive
4,CC(C)(C)NCC(O)c1cc(O)cc(O)c1 (stereo not given),inactive
5,C[N+](C)(C)CCOC(N)=O,inactive
6,CN1CCN(CC(=O)N2c3ccccc3C(=O)Nc3cccnc32)CC1,inactive
7,COC(=O)C1=C(C)NC(C)=C(C(=O)OCCN(C)Cc2ccccc2)C1c1cccc([N+](=O)[O-])c1 (stereo not given),inactive
8,CCn1cc(C(=O)O)c(=O)c2cc3c(cc21)OCO3,inactive
9,COCCc1ccc(OCC(O)CNC(C)C)cc1 (stereo not given),inactive
10,Cc1cccc(C)c1NC(=O)C(C)N (stereo not given),inactive
11,CNCCC(Oc1ccccc1OC)c1ccccc1 (stereo not given),inactive
12,C[C@@H](O)[C@H]1C(=O)N2C(C(=O)O)=C(SCCN=CN)C[C@H]12,inactive
13,NCCCNCCSP(=O)(O)O,inactive
14,NC(Cc1ccc(Cl)cc1)C(=O)O (stereo not given),inactive
15,CC(C(=O)O)c1ccc(CC2CCCC2=O)cc1 (stereo not given),inactive
16,CN(C)CC/C=C1\c2ccccc2COc2ccccc21,inactive
17,Cc1cc(C)c(/C=C2\C(=O)Nc3ccccc32)[nH]1,inactive
18,C[N+](C)(C)CCCCCCCCCC[N+](C)(C)C,inactive
19,NC/C=C/C(=O)O,inactive
20,C[N+](C)(C)CCOC(=O)CCC(=O)OCC[N+](C)(C)C,inactive

row,Compound,Potency
1,CC(C)[N+](C)(CCOC(=O)C1c2ccccc2Oc2ccccc21)C(C)C,inactive
2,CCNC(=O)N1CCN(CCCC(c2ccc(F)cc2)c2ccc(F)cc2)CC1,inactive
3,COc1cc(C(=O)OCCCN2CCCN(CCCOC(=O)c3cc(OC)c(OC)c(OC)c3)CC2)cc(OC)c1OC,inactive
4,CCCN(CCC)C(=O)C(CCC(=O)O)NC(=O)c1ccccc1 (stereo not given),inactive
5,C[n+]1cc2c3c(ccc2c2ccc4cc5c(cc4c21)OCO5)OCO3,inactive
6,COCC(=O)O[C@]1(CCN(C)CCCc2nc3ccccc3[nH]2)CCc2cc(F)ccc2[C@@H]1C(C)C,inactive
7,Cc1nc2ccccn2c(=O)c1CCN1CCC(C(=O)c2ccc(F)cc2)CC1,inactive
8,CCCN1C[C@H](CSC)C[C@@H]2c3cccc4[nH]cc(c34)C[C@H]21,inactive
9,Cc1ccc(=O)n(-c2ccccc2)c1,inactive
10,COCCCC/C(=N\OCCN)c1ccc(C(F)(F)F)cc1,inactive
11,C(=C\c1ccccc1)/CN1CCN(C(c2ccccc2)c2ccccc2)CC1,inactive
12,CN1C(=O)CC[C@H]1c1cccnc1,inactive
13,CCN1CCC[C@H]1CNC(=O)c1c(O)c(Cl)cc(Cl)c1OC,inactive
14,CCO/C([O-])=N/c1c[n+](N2CCOCC2)no1,inactive
15,C[C@]12CC[C@@H]3c4ccc(O)cc4C[C@@H](CCCCCCCCCS(=O)CCCC(F)(F)C(F)(F)F)[C@H]3[C@@H]1CC[C@@H]2O (stereo not given in full),inactive
16,CN(C)CCN(Cc1cccs1)c1ccccn1,inactive
17,CC(C)(C)c1ccc(C(=O)CCCN2CCC(OC(c3ccccc3)c3ccccc3)CC2)cc1,inactive
18,FC(F)(F)c1ccccc1-n1ccnc1,inactive
19,CNCCCN1c2ccccc2CCc2ccccc21,inactive
20,CO[C@@]1(NC(=O)CSCC#N)C(=O)N2C(C(=O)O)=C(CSc3nnnn3C)CS[C@@H]21,21.2 µM (active)

# Source: PubChem BioAssay (NCATS)
